Screening results (PubChem BioAssay)
Compounds with a hit are over-represented: about 3.9% of the library has one in this group of screens.
HSP90 inh: HSP90 refolding inhibition in rabbit reticulocyte lysate; actives 0.91% (n = 290,000); AID 1789; inhibition, % at 5.6 µM; luciferase refolding luminescence, 3 h;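 active = inhibition above the screen-wide mean plus 3 SD, computed separately per campaign, cut at about 16% in these data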;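 note: 0% = DMSO wells and 100% = 60 µM geldanamycin wells; inhibitors lower the luminescence because luciferase stays unfolded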
aSyn UTR inh: 5' untranslated region of α-synuclein, MLPCN primary screen | alpha-synuclein 5'UTR reporter, inhibitor activity | actives 0.82% (n = 300,000) | AID 1813 | inhibition, % (tested at 7.5 µM); in the data active = inhibition above about 60%;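 note: H4 neuroglioblastoma cells stably carrying SNCA 5'UTR luciferase fusion; 0% = DMSO wells and 100% = positive control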
TWEAK-Fn14 inh: TWEAK-Fn14 signaling inhibition; AID 1159606; TWEAK-stimulated Fn14 reporter cells, luciferase luminescence, 8 h; actives 2% (n = 360,000); inhibition, % at 10 µM; in the data active = inhibition above about 50%
TROY NFkB inh: inhibitors of TROY-dependent NF-kB signaling; Q293 LMP1-TROYcd NF-kB luciferase reporter, 4 h; inhibition, % at 10 µM; actives 0.98% (n = 360,000);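 active = compounds whose plate-normalised and pattern-corrected inhibition of the luciferase reporter signal at the single screening dose is 50% or more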
HIF-2a inh: HIF-2a inhibition; inhibition, % at 18.8 µM; 786-0 RCC cells HIF-2a reporter, luciferase luminescence, overnight; actives 0.72% (n = 360,000);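 active = inhibition of the luminescence signal of 40% or more relative to plate controls, in a single-dose primary screen at 18.75 µM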
C8 TRAIL sens: caspase-8 TRAIL sensitization | NB7+C8 cells + TRAIL, ATPlite viability luminescence | inhibition (viability loss, TRAIL sensitization), % at 10 µM | actives 1% (n = 360,000);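 active = compounds causing at least 50% loss of cell viability in the single-dose screen, relative to plate controls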
HSP90 inh confirm: HSP90 inhibition, confirmation assay; inhibition, % at 5.9 µM; shares compounds with HSP90 inh; rabbit reticulocyte lysate, luciferase refolding luminescence, 3 h; AID 1846; actives 64% (n = 2,300); in the data active = inhibition above about 18%;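 note: 0% = vehicle wells and 100% = reference inhibitor wells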
FLuc counter: firefly luciferase inhibition, HSP90 counter-screen; shares compounds with HSP90 inh; inhibition, % at 5.9 µM; actives 48% (n = 2,300); purified native firefly luciferase, luminescence;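 active = inhibition above the mean inhibition of all tested sample wells plus 3 SD, cut at about 10% in these data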;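 note: 0% = DMSO with luciferase and 100% = wells lacking luciferase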
Target sequence (P08659 whole entry, looked up): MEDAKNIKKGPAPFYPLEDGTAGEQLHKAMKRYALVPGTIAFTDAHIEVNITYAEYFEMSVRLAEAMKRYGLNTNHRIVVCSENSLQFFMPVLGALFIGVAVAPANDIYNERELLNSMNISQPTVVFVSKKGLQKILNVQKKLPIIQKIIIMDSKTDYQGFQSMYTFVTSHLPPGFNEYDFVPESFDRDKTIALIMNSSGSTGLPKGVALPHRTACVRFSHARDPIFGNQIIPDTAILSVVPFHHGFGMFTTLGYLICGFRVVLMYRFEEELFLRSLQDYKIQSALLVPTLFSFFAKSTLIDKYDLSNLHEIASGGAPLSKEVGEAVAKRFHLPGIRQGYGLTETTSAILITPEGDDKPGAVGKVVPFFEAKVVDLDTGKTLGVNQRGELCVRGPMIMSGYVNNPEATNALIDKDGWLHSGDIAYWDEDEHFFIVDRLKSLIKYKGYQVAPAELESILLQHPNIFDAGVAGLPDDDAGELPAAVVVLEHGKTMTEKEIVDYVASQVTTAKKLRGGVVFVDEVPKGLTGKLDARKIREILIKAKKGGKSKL
* hit, by the source's call; / = no result given.

SMILES | HSP90 inh | aSyn UTR inh | TWEAK-Fn14 inh | TROY NFkB inh | HIF-2a inh | C8 TRAIL sens | HSP90 inh confirm | FLuc counter
CN(C)c1ccc(/C=N/NC(=O)c2ccccn2)cc1 | 24* | 36 | -14 | 31 | -47 | 66* | 62* | 47*
COc1ccccc1CCNC(=O)CSc1ccc(-c2cccs2)nn1 | -3 | 18 | -3 | 1 | -1 | -4 | / | /
Cc1csc(SCC(=O)c2cc(C)n(Cc3cccs3)c2C)n1 | 65* | 73* | -11 | 12 | 38 | 79* | 85* | 81*
Oc1ccc(Cl)cc1CNc1cccc2cccnc12 | 27* | -7 | 13 | 4 | 11 | 26 | 3 | -4
Cc1cccc2sc(=S)[nH]c12 | / | / | 13 | -3 | 21 | -8 | / | /
CCOc1ccc(Nc2nc(N)c3ccccc3n2)cc1 | 60* | 102* | 92* | 61* | 47* | 86* | 74* | 61*
CC(C)CC(=O)N1CC(=O)Nc2ccc(F)cc2C1c1ccccc1 (stereo not drawn) | 39* | 13 | -2 | 1 | 20 | -15 | -6 | -10
COc1ccc(C(=O)C(CCCCC(CN(C)C)C(=O)c2ccc(OC)cc2)CN(C)C)cc1 (stereo not drawn) | 0 | -7 | -30 | 21 | 15 | -9 | / | /
O=C(O)c1ccc2noc(-c3ccccc3)c2c1 | 41* | -119 | -41 | -43 | -172 | -5 | 12 | -15
CCOC(=O)C1(C)CCN1C(=O)c1cc(C)oc1C (stereo not drawn) | / | / | 14 | -9 | 2 | -6 | / | /
COc1cc2ccnc(C=NO)c2cc1OC | / | / | 24 | 21 | 26 | 2 | / | /
CC(=O)O[C@H]1[C@@H](O)[C@H](O)[C@H](Oc2c(O)c(C)c3c4c2[C@@H](C)CC[C@@H]4[C@@H](C)C[C@@H]3C=C(C)C)O[C@H]1C | / | / | 9 | 1 | -1 | -2 | / | /
O=C(CSc1nnc(-c2ccccc2)o1)N1CCCCC1 | 21* | -74 | 10 | -27 | -143 | -2 | 2 | -19
C[n+]1nc(Nc2ccccc2)sc1-c1ccc(O)cc1 | 17* | 15 | 12 | 1 | 13 | 2 | -8 | -9
c1ccc(-c2ccc(-c3ccccn3)nn2)nc1 | 28* | 56 | / | / | / | / | 54* | 36*
Cc1c(/C=N/Nc2ccc(C(=O)O)cc2)c2ccccc2n1C | 42* | -119 | -24 | -21 | -191 | -11 | 38* | 26*
Cc1nc(NC2=NCN(CCc3ccccc3)CN2)nc2c(C)cccc12 | 1 | / | / | / | / | / | / | /
O=C(COc1ccccc1)N1CCN(c2ncccn2)CC1 | 3 | -14 | 12 | -3 | 10 | -4 | / | /
COc1ccc2c(c1)C(CC(C)=O)N(c1ccc(-c3cccs3)cc1)C(c1ccsc1)=C2 (stereo not drawn) | / | / | 17 | -39 | -63 | 20 | / | /
Cc1cc(C(=O)COC(=O)c2ccc(O)cc2)c(C)n1-c1ccccc1F | 50* | -78 | 75* | 84* | -38 | 7 | 58* | 49*
CC(NC(=O)CNC(=O)C1CCCCC1)c1ccc(S(N)(=O)=O)cc1 (stereo not drawn) | 32* | 2 | 7 | -3 | 6 | -2 | -1 | 0
CCOc1ccc(NC(=O)c2ccc3c(=O)n(-c4ccc(OC)cc4OC)c(=S)[nH]c3c2)cc1 | 69* | -13 | -7 | 1 | 29 | 21 | 8 | -4
O=C(NCCCN1CCCC1=O)c1cc(-c2cccnc2)nc2ccc(Cl)cc12 | 28* | -17 | -2 | -14 | -9 | -10 | -3 | -4
CC(c1ccco1)N(C(=O)COc1ccc(Cl)cc1)c1ccccn1 (stereo not drawn) | 20* | / | 36 | -19 | -96 | 15 | 0 | -10
CC(=O)Nc1cccc(-c2cc(NC(C)=O)c3ncc(-c4cccc(C(F)(F)F)c4)n3c2)c1 | / | / | 4 | -6 | 10 | 4 | / | /
